# According to the supplement of paper PMC8728848:
# This is one part of a sample in which the strongest signals are shown more often than they occur.
# How the values were obtained:
# Experiment in all cases: glycan array binding signal (z-score within array); higher = stronger binding
# Conditions in all cases: glycan notation: IUPAC condensed, linker removed
# [1] = system: Gal(b1-3)[Fuc(a1-4)]GlcNAc(b1-6)GalNAc
# How it was run: (§1)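 The binding signal is a Z-score computed within each array and averaged over linkers. Arrays of the same protein sequence at different concentrations or buffers were also averaged together. Data originate from 3228 arrays in the Consortium for Functional Glycomics database, kept only where the protein sequence was available.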
# Gal(b1-4)Gal = system: Gal(b1-4)Gal
# How it was run: as §1
# Gal(b1-4)Glc6S = system: Gal(b1-4)Glc6S
# How it was run: as §1
# [2] = system: Gal(b1-3)[Fuc(a1-4)]GlcNAc
# How it was run: as §1
# [3] = system: Gal(b1-3)[Neu5Ac(a2-6)]GalNAc
# How it was run: as §1
# [4] = system: Gal(b1-3)[Fuc(a1-4)]GlcNAc(b1-2)Man(a1-3)[Gal(b1-3)[Fuc(a1-4)]GlcNAc(b1-2)Man(a1-6)]Man(b1-4)GlcNAc(b1-4)[Fuc(a1-6)]GlcNAc
# How it was run: as §1
# [5] = system: Gal(b1-4)GalNAc(b1-3)[Fuc(a1-2)]Gal(b1-4)GlcNAc
# How it was run: as §1
# [6] = system: Gal(b1-3)[Fuc(a1-4)]GlcNAc(b1-3)Gal(b1-3)[Fuc(a1-4)]GlcNAc
# How it was run: as §1
# [7] = system: Gal(b1-3)[Fuc(a1-4)]GlcNAc(b1-3)Gal(b1-4)GlcNAc
# How it was run: as §1
# [8] = system: Gal(b1-3)[Fuc(a1-4)]GlcNAc(b1-3)Gal(b1-4)[Fuc(a1-3)]GlcNAc
# How it was run: as §1
substance,measurement,setting,value
AgI/II Vhelical-GFP (Streptococcus mutans),glycan array binding signal (z-score),[1],1.08
same,glycan array binding signal (z-score),Gal(b1-4)Gal,2.56
same,glycan array binding signal (z-score),Gal(b1-4)Glc6S,-0.148
Epa22,glycan array binding signal (z-score),[2],-0.223
same,glycan array binding signal (z-score),[3],3.02
same,glycan array binding signal (z-score),Gal(b1-4)Glc6S,-0.061
Actinohivin (Actinomycete K97),glycan array binding signal (z-score),[4],2.06
"BambL (Burhholderia ambifaria), Q0B4G1",glycan array binding signal (z-score),[4],-0.066
same,glycan array binding signal (z-score),[5],-0.283
"SiiE (Salmonella typhimurium), A0A0H3NVH0",glycan array binding signal (z-score),[6],-0.613
"Wza (Escherichia coli), P0A930",glycan array binding signal (z-score),[7],1.14
same,glycan array binding signal (z-score),[1],2.92
"SpGH101 (Streptococcus pneumoniae), Q8DR60",glycan array binding signal (z-score),[4],0.539
same,glycan array binding signal (z-score),[8],-0.146
